In ChEMBL document CHEMBL3988442, “University of Dundee, Small-Polar-MMV Screening Library” (2021):

molecular target: AMP-activated protein kinase, AMPK (Homo sapiens) (UniProt P54646+O43741+P54619+Q9UGJ0+Q9Y478+Q13131+Q9UGI9); assay: AMP-dependent Kinase enzyme assay. An in vitro enzyme assay that detects ADP turnover that is directly proportional to AMPK activity. This uses naive AMPK that is activated during the assay with MK-8722; type: functional; design: scale not given: direction of the effect not stated beside the values; settings: 30 µM

SMILES | Percent Effect [%]
CCOCCC(=O)N1CCCC(c2cc(C(F)(F)F)[nH]n2)C1 (stereo not given) | 0.822
O=C(Cc1cccnc1)N1CCCC(c2cc(C(F)(F)F)[nH]n2)C1 (stereo not given) | 2.17
Cc1n[nH]c(C)c1CCN(C)c1ccc(-c2nc(C3CC3)no2)cn1 | -6.17
Cc1nn(C)c2ncnc(NCc3nncn3C3CCCCC3)c12 | 10.1
O=C(Cc1c(F)cccc1Cl)Nc1cc(N2CCOCC2)ncn1 | 5.35
CCN(CC)S(=O)(=O)NC1CCN(c2ccc(OC)cc2)CC1 | 9.49
c1ccc(C2CN(C3CC3)CC3(CCN(Cc4ncc[nH]4)CC3)C2)cc1 (stereo not given) | 6.22
C[C@@H]1CN(c2cccnn2)CC[C@@]1(O)C1CCOCC1 | 2.06
COc1cccc(NC(=O)CN(C(C)C)C2CC2)c1 | -0.663
COCCN1C[C@@H](C(=O)O)[C@H](c2ccccc2C)C1 | -1.51
Cc1ccc(-n2cc(CN3CCOCC(CN(C)C)C3)cn2)cc1C (stereo not given) | 8.42
CCCn1nnnc1COC(=O)C1COc2ccccc2O1 (stereo not given) | 3
CC(Cc1cccc(F)c1)C(=O)NS(=O)(=O)c1ccc2c(c1)OCCO2 (stereo not given) | 3.32
CN(CC(=O)NCC1CCCCC1)S(=O)(=O)c1cccnc1 | -4.46
O=C(c1cnn2ccccc12)N1CCCC(OCc2ccccn2)C1 (stereo not given) | 14.8
COc1ccc2c(c1)Cc1c-2nc(N)c(C#N)c1C1CCOC1 (stereo not given) | -32.8
CN(C)C(C(=O)N1CCN(CCn2cccc2)CC1)c1ccc(F)cc1 (stereo not given) | -8.31
CNC(=O)c1ccnc(CC2COc3c(cccc3OC)C2)c1 (stereo not given) | 7.88
COCCOc1ccc(F)cc1NCc1nc2ccccc2n1C | 8.68
c1c[nH]c(-c2cn(CCSc3cnn[nH]3)nn2)n1 | -8.05

SMILES | Percent Effect [%]
Cc1nccn1[C@@H]1CC[C@@H](N(C)S(=O)(=O)c2ccc(F)cc2)[C@H]1O | 27.2
Cn1ccc(C(=O)N2CCCCC2c2cc(CCO)[nH]n2)n1 (stereo not given) | 30.2
CC(C)(C)CN(CCC#N)C(=O)c1cccc(CC#N)c1 | 4.84
Cc1nc(CN2CCc3ccc(S(N)(=O)=O)cc32)oc1C | -7.39
Cc1cc(NC(=O)CO)nn1-c1ccc(Cl)cc1Cl | -3.56
Cc1c(Br)cccc1C(=O)Nc1cc(C(N)=O)n(C)c1 | 3.87
CCOc1ccccc1-n1c(C2CCC2)n[nH]c1=O | 13.5
CC(C)(C)NC(=O)CNc1ccc(Br)cn1 | 7.07
COc1ccccc1CN1CCC(c2nccc(C)n2)C1 (stereo not given) | -3.97
CN(C)c1ccc(C(=O)Nc2ccn(CCc3ccncc3)n2)cc1 | 10.3
CS(=O)(=O)c1ccc(CNC(=O)NCc2cc[nH]n2)cc1 | -5.06
CCCOc1ccccc1CCCNc1ncnc2oc(C)nc12 | 2.11
O=C(c1cc(C2CC2)nc2onc(-c3ccccc3)c12)N1CCOCC1 | 4.72
CCc1cc(N2CCC(NCc3ccc(C)o3)CC2)ncn1 | 6.83
Cc1noc(CCCNC(=O)C2CSCN2C(=O)C(C)(C)C)n1 (stereo not given) | -6.28
Cc1cc(C)n(C2CN(CCC(N)=O)C2)n1 | -0.505
Cc1ccc(C(=O)NC2CCCN(C)C2)c(=O)[nH]1 (stereo not given) | -3.1
COc1ccc(F)c(-c2cc(C(=O)NC3CC3)ccn2)c1 | -7.5
CN(Cc1ccccc1CNC(=O)C1CNC(=O)N1)C1CCCCC1 (stereo not given) | -6.64
COCCN(CC(F)F)c1cc(COC)nc2ncnn12 | 0.272
